# Reference: PubChem BioAssay (Tox21)
# Results filed as inconclusive are left out. The source made the active and inactive calls. Calls come from the whole dose curve.
# Test: qHTS assay for small molecules that induce genotoxicity in human embryonic kidney cells expressing luciferase-tagged ATAD5 - cell viability (AID 651634); note: nearly all actives have a fitted effect of over 25% in size
# Settings: HEK293T ATAD5-luc cells viability, CellTiter-Fluor, 15.5 h; series mostly up to 83.3 µM; activity, negative = cytotoxicity: at the top concentration
# Source text: National Center for Advancing Translational Sciences [NCATS]
# NIH Chemical Genomics Center [NCGC]
# U.S. Environmental Protection Agency [EPA]
# National Institutes of Environmental Health Sciences [NIEHS]
# National Toxicology Program [NTP]
# U.S. Food and Drug Administration [FDA]
# Enhanced Level of Genome Instability Gene 1 (ELG1; human ATAD5) protein levels increase in response to various types of DNA damage. Using a luciferase reporter-gene tagged with ElG1, a cell-based assay [developed by Kyungjae Myung, NHGRI, NIH] was used to measure the induction of ATAD5 in human embryonic kidney cells (HEK293T). So, increase in luciferase activity can be used to identify the compounds that cause genetic stress. In addition to genotoxicity, these cells were also used to test for cytotoxicity by measuring the protease activity within live cells.
# Tox21 Assay Protocol Summary:
# For cytotoxicity screening, 2,000 cells in 5 uL/well were dispensed into white, solid-bottom 1536-well plates using a Multidrop Combi (Thermo Scientific) dispenser. Following transfer of 23 nL compound or DMSO vehicle by a pin tool, the plates were incubated 15.5 hr at 37C and 5% CO2. 1 ul CellTiter-Fluor reagent (Promega, Madison, WI) was then added to each plate and following 30 min incubation at 37C, fluorescence intensity was quantified on a ViewLux CCD-based plate reader.
# % is set by controls: 0 for no effect and ±100 for the full control effect; potency is the fitted concentration of half-maximal effect.
SMILES,"activity, negative = cytotoxicity",Potency
CN(C)c1ccc(N(C)C)cc1,10.7% (inactive),
CCOc1nc(F)cc2nc(S(=O)(=O)Nc3c(Cl)cccc3Cl)nn12,-8.88% (inactive),
[O-][Cl+]O,25.3% (inactive),
ClCC(Br)CBr (stereo not given),-0.58% (inactive),
O=[Se]=O,,0.764 µM (active)
C=CCN1CC[C@]23c4c5ccc(O)c4O[C@H]2C(=O)CC[C@@]3(O)[C@H]1C5,,inactive
CC(c1ccc(O)cc1)(c1ccc(O)cc1)c1ccc(O)cc1,9.44% (inactive),
c1ccc(CN2CCNCC2)cc1,-7.05% [at 260 µM] (inactive),
OC(c1ccc(Cl)cc1)(c1ccc(Cl)cc1)c1cccnc1,-4.2% (inactive),
O=C1CN=C(c2ccccc2)c2cc(Cl)ccc2N1CC1CC1,,inactive
IC(I)=C(I)I,,27.3 µM (active)
[CH3][Sn]([CH3])([Cl])[Cl],,inactive
O=C(OC1CCCCC1)c1ccccc1C(=O)OC1CCCCC1,11.6% [at 95.3 µM] (inactive),
ClCc1ccccc1,11.3% (inactive),
ClP(Cl)(Cl)(Cl)Cl,-10.7% [at 95.3 µM] (inactive),
O=S(=O)(Cl)c1ccccc1,4.08% [at 95.3 µM] (inactive),
CN1[C@@H]2CC[C@H]1CC(OC(=O)c1cc(Cl)cc(Cl)c1)C2 (stereo not given in full),25.2% (inactive),
N#CCc1ccccc1,8.07% [at 95.3 µM] (inactive),
CC(C)N(CCC(C(N)=O)(c1ccccc1)c1ccccn1)C(C)C (stereo not given),12.7% (inactive),
O=C(O)COc1ccc(Cl)cc1,13.4% (inactive),

SMILES,"activity, negative = cytotoxicity",Potency
CCOS(C)(=O)=O,7.21% [at 95.3 µM] (inactive),
Clc1cccc2ccccc12,-10.9% (inactive),
O=C(O)C(F)(F)C(F)(F)C(F)(F)C(F)(F)C(F)(F)C(F)(F)C(F)(F)C(F)(F)C(F)(F)F,-4.04% (inactive),
Nc1nc(=S)[nH][nH]1,7.86% (inactive),
CCOP(O)OCC,10.9% (inactive),
N#C/C(N)=C(/N)C#N,-14.5% (inactive),
COC(C)(C)CCC[C@H](C)C/C=C/C(C)=C/C(=O)OC(C)C,17.5% (inactive),
O=C(NC(=O)c1c(F)cccc1F)Nc1ccc(OC(F)(F)C(F)OC(F)(F)F)c(Cl)c1 (stereo not given),19% (inactive),
CC/C(=N\OC/C=C/Cl)C1=C(O)CC(C2CCOCC2)CC1=O (stereo not given),9.12% (inactive),
NC(=O)CI,7.86% [at 95.3 µM] (inactive),
CCCCN(N=O)C(=N)N[N+](=O)[O-],-7.08% [at 95.3 µM] (inactive),
Cn1cc[n+](C)c1 (tested in a mixture with another compound),12.8% [at 95.3 µM] (inactive),
O=C1C(=O)c2cccc3cccc1c23,,54.4 µM (active)
N#Cc1cc(I)c(O)c(I)c1,-22.7% (inactive),
COP(=S)(Oc1cc(Cl)c(Br)cc1Cl)c1ccccc1 (stereo not given),-9.57% (inactive),
C[C@@H]1CC[C@H]2[C@@H](C)C(=O)O[C@@H]3O[C@@]4(C)CC[C@@H]1[C@]32OO4,,1.06 µM (active)
Clc1ccc(C2(Cn3cncn3)CC(Br)CO2)c(Cl)c1 (stereo not given),12.7% (inactive),
C=CC[C@]1(O)CC[C@H]2[C@@H]3CCC4=CC(=O)CCC4=C3C=C[C@@]21C,16.3% (inactive),
CCCCCCCCOC(=O)c1ccc(C(=O)OCCCCCCCC)c(C(=O)OCCCCCCCC)c1,7.28% [at 95.3 µM] (inactive),
CCn1cc[n+](C)c1,,inactive
